# RE007 growth inh: less growth of the S. pombe RE007 Vpr strain; S. pombe RE007 Vpr strain, BacTiter-Glo ATP luminescence, 24 h; Potency, µM (titrated, usually from 92.2 µM), hits mostly inhibitors; 360,000 tested, 0.21% active; AID 651644; active = well fitted falling curve with a large enough effect; inconclusive = small, poorly fitted or top-dose-only effect; inactive = no such curve, though single readings can be large or run the other way; note: nearly all actives have a fitted effect of over 50% in size
#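 Fission yeast RE007 carrying one integrated HIV-1 vpr copy, seeded at OD 0.01 in PMG+AL medium with 23 nL pinned compound. Grown 24 h at 30 degrees; viability read by BacTiter-Glo luminescence after 5 min.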
# AmpC inh no detg: inhibitors of E. coli AmpC beta-lactamase without detergent | AmpC nitrocefin hydrolysis, absorbance 480 nm, 0.0001% Triton | Potency, µM (doses to about 57.1 µM), most hits filed as inhibitors | 330,000 tested, 0.52% active | AID 485341; note: nearly all actives have a fitted effect of over 20% in size
# Target sequence (P00811 whole entry, looked up): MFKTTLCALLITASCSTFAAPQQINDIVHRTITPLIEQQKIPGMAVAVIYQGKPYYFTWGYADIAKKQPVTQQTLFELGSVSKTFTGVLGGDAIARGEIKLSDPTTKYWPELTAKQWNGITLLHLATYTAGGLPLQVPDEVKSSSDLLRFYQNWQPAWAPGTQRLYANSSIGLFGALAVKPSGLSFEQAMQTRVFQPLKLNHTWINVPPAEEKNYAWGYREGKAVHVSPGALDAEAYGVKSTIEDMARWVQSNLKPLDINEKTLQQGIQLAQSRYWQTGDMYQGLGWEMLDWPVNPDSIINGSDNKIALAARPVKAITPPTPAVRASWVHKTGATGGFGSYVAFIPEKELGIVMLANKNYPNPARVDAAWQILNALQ
#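 20 mM phosphate pH 7.0 + 0.01% (detergent screen) or 0.0001% Triton X-100; 5.3 nM AmpC reagent; cpd preinc 15 min RT; nitrocefin (800 uM stock) to start; A480 q20 s × 4 min; Activity was normalised to no-enzyme and no-compound control wells.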
# TbPYK inhibitor: inhibitors of Trypanosoma brucei pyruvate kinase | Q57TT1 | TbPYK enzyme, Kinase-Glo Plus ATP luminescence, 45 min | Potency, µM (titrated, usually from 76.8 µM), hits mostly inhibitors | 410,000 tested, 0.12% active | AID 624173; note: nearly all actives have a fitted effect of over 50% in size
#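 Luminescence from Kinase-Glo Plus, added after a 45-minute room-temperature reaction, served as the end-point read-out. The enzyme and substrate were preincubated with compound before ADP (130 uM final) initiated turnover. Concentration-effect curves came from normalized qHTS data.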
# AmpC detergent: inhibitors of E. coli AmpC beta-lactamase with detergent. AmpC hydrolysis of nitrocefin, absorbance 480 nm, 0.01% Triton. P00811. AID 485294. Potency, µM (doses to about 114 µM), actives largely listed as inhibitors. 370,000 tested, 0.041% active; note: nearly all actives have a fitted effect of over 25% in size
#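 AmpC (5.3 nM in the dispensed reagent) in 20 mM phosphate pH 7.0 with 0.01% (detergent screen) or 0.0001% Triton X-100 was preincubated with compounds for 15 min at room temperature. Nitrocefin was then added from an 800 uM solution, and hydrolysis was followed at 480 nm.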
# SARS PLpro yeast: inhibitors of SARS-CoV papain-like protease in yeast; AID 485353; S. cerevisiae expressing SARS-CoV PLpro, growth rescue; 330,000 tested, 0.19% active; Potency, µM (highest dose often 32.9 µM), hits mostly activators; calls by dose curve; note: nearly all actives have a fitted effect of over 55% in size
# Sm TGR block: blocks Schistosoma mansoni thioredoxin glutathione reductase; Q962Y6; purified TGR, DTNB reduction, TNB absorbance 405 nm; Potency, µM (doses to about 114 µM), actives largely listed as inhibitors; 360,000 tested, 3% active; note: nearly all actives have a fitted effect of over 60% in size
#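 TGR 20 nM + NADPH 100 uM (dispensed conc.), cpd preinc 15 min RT; start with NADPH (500 uM addition) then DTNB (15 mM addition). Kinetic TNB absorbance, 405 nm filter. Four-parameter Hill fit across titration.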
# Numbers stand for hits; 0 = inactive; ? = inconclusive; - = no result given; [ ] = another dose, or the depositor's remark. Most compounds without a hit are left out; they make up all but 3.3% or so of the library. Unless noted, calls come from the whole dose curve; as a rule, active = well fitted curve in the direction sought with a large enough effect; inconclusive = small, poorly fitted or top-dose-only effect, or another doubt; inactive = no such curve, though single readings can be large; an effect the other way counts as inactive or inconclusive.
SMILES,RE007 growth inh,AmpC inh no detg,TbPYK inhibitor,AmpC detergent,SARS PLpro yeast,Sm TGR block
O=C(NC1=NCCS1)C1CCN(S(=O)(=O)c2ccc(Cl)cc2)CC1,0,0,0,0,0,50µM
C=CS(=O)(=O)c1ccc(Oc2ccc(S(=O)(=O)C=C)cc2)cc1,0,0,0,0,0,2.5µM
COc1ccccc1CCNC(=O)C1(c2cccs2)CCOCC1,-,-,0,0,-,0
CCC1NC(=O)C(NC(=O)c2ncccc2O)C(C)OC(=O)C(c2ccccc2)NC(=O)C2CC(=O)CCN2C(=O)C(Cc2ccccc2)N(C)C(=O)C2CCCN2C1=O (stereo not given),-,-,0,-,-,-
CCc1ccc(C(=O)C(C)CN2CCCCC2)cc1 (stereo not given),-,-,0,-,-,-
CC(C)c1ccc(NC(=O)CSC2=Nc3ccccc3C3=NC(CC(=O)NCc4ccco4)C(=O)N23)cc1 (stereo not given),-,-,0,0,-,0
O=C(CNC(=O)/C(=C/c1ccccc1)NC(=O)c1ccc(Br)cc1)OCc1ccccc1,0,3.5µM,0,0,0,0
Cc1cc(N=Nc2c(O)c3ccccc3[nH]c2=O)ccc1N=Nc1ccc(C(=O)N(C)C)cc1,-,0,0,0,0,0
CC(=O)C1=C(c2ccccc2)NC(=O)NC1c1ccc(O)c(O)c1 (stereo not given),0,0,0,0,0,16µM
Cc1ccc(CC2CC(=O)N(Cc3ccco3)C2=O)cc1 (stereo not given),0,0,0,0,0,12.6µM
CC(=O)c1cc(NC(=O)c2ccccc2)c(=O)oc1C,0,0,0,0,0,35µM
COc1ccc(C(=O)CCN2CCN(c3ccccc3OC)CC2)cc1,?,0,0,?,0,0.562µM
O=c1c2c3c(sc2n(CCN2CCCCC2)c(=O)n1Cc1ccco1)CCCCC3,0,0,0,0,0,0
N#CC1=C(N)Oc2cc(O)ccc2C1c1cccnc1 (stereo not given),0,0,0,0,0,0
CCOc1ccc(CCNC(=O)CS(=O)Cc2nc(-c3ccccc3C)oc2C)cc1OCC (stereo not given),0,0,0,0,0,35.5µM
Cc1ncc(CO)c2c1Oc1nc(-c3ccccc3)nc(SCC(=O)N3CCOCC3)c1C2,0,0,0,0,0,32µM
COc1ccc(C(=O)Nc2ccc(C(=O)OCc3cc(=O)n4nc(C5CC5)sc4n3)cc2)cc1,-,-,0,0,-,0
Cc1oc(=O)c(NC(=O)c2ccc(Cl)cc2)cc1C(=O)c1ccccc1,28µM,0,?,0,0,4µM
O=C(c1ccc2c(c1)N(Cc1ccccc1)C(=O)c1ccccc1S2=O)N1CCC(Cc2ccccc2)CC1 (stereo not given),-,-,0,0,-,0
OCC1(Cc2ccccc2)CCN(Cc2ccc(-c3ccco3)cc2)CC1,0,0,0,0,0,31.6µM
C=C1C(=O)O[C@@H]2C[C@@H](C)[C@@H]3C=CC(=O)[C@@]3(C)[C@@H](O)[C@H]12,0[18.4 µM],0,0,0,0,25µM
COc1ccccc1CNC(=O)C(=O)NCC(c1ccc2c(c1)OCO2)N1CCOCC1 (stereo not given),-,-,0,0,-,0
O=C(COC(=O)c1ccc(Cl)cc1[N+](=O)[O-])NNC(=O)c1cccs1,0,0,0,0,0,56µM
O=C(CCSCCc1ccccn1)Nc1ccccc1C(F)(F)F,-,-,0,0,-,0
CCOC(=O)C1CCCN(S(=O)(=O)c2ccc3c(c2)CCN3C(=O)CC)C1 (stereo not given),-,-,0,0,-,0
SMILES,RE007 growth inh,AmpC inh no detg,TbPYK inhibitor,AmpC detergent,SARS PLpro yeast,Sm TGR block
O=C(/C=C/c1ccco1)N(c1ccccn1)c1ccccn1,0,0[11.4 µM],0,?,0,32µM
CCOC(=O)c1ccc(NC(=O)CC2C(=O)N(c3cccc(OC)c3)C(=O)N2Cc2ccc(OC)cc2)cc1 (stereo not given),-,-,0,0,-,0
O=[N+]([O-])CC(=Nc1ccc(F)cc1)N/N=C\c1oc(O)c2ccccc12,-,0,-,0,0,11µM
c1ccc(-c2onc(-c3ccco3)c2-c2ccc3[nH]ccc3c2)cc1,0,0,0,?,0,45µM
CN1c2ccccc2C(C)(C)C12C=Nc1c(ccc3ccccc13)O2 (stereo not given),?,25.1µM,0,?,0,20µM
O=C(/C=C/c1c[nH]c2ccccc12)c1ccccc1,?,16µM,0,0,0,0
CCC(=O)Nc1ccc(NC(=S)NC(=O)/C=C/c2ccco2)cc1,0,0,0,0,0,28.2µM
CN(C(=O)c1ccc2c(c1)N(Cc1ccccc1F)C(=O)c1ccccc1S2)C1CCCCC1,-,-,0,0,-,0
COc1ccc2c(Sc3ccc(C)cc3)c(C(=O)NCCc3ccccc3)[nH]c2c1,-,-,0,0,-,0

# High-throughput results (PubChem)
